Hit rate of the full screen: of about 5,500 compounds, about 2,000 (36%) were called active. Roughly 18% stayed inconclusive and do not appear here. Rule as the data show it: active = normalized growth mostly below about 0.91 (no sharp cut-off); inconclusive = no clear call, values can overlap the other calls; inactive = mostly above about 0.92. Some of the results follow.
Assay: chemical genetic growth profiling, strain panel (AID 1159580);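 also: tested at 20 µM; growth read once vehicle control cultures reached saturation at 30 °C; 1 = growth at the plate median or of vehicle wells; lower values mean less growth of the strain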
Details: growth OD

Measured: normalized growth

COC(=O)Nc1nc2ccc(Sc3ccccc3)cc2[nH]1
inactive: S. cerevisiae deletion strains, locus YJR075W, strain HOC1, stronger effect = lower value 0.982 | S. cerevisiae deletion strains, locus YKL009W, strain mrt4, stronger effect = lower value 0.951 | S. cerevisiae deletion strains, locus YKL068W, stronger effect = lower value 0.996 | S. cerevisiae deletion strains, locus YKL085W, strain MDH1 (second series), stronger effect = lower value 0.959 | S. cerevisiae deletion strains, locus YKL085W, strain MDH1, stronger effect = lower value 0.959 | S. cerevisiae deletion strains, locus YKL160W, strain elf1, stronger effect = lower value 0.997 | S. cerevisiae deletion strains, locus YKL190W, strain CNB1, stronger effect = lower value 0.996 | S. cerevisiae deletion strains, locus YKR001C, strain vps1, stronger effect = lower value 0.978 | S. cerevisiae deletion strains, locus YKR026C, strain gcn3, stronger effect = lower value 0.98 | S. cerevisiae deletion strains, locus YKR091W, strain srl3, stronger effect = lower value 1.01 | S. cerevisiae deletion strains, locus YLL001W, strain dnm1, stronger effect = lower value 1 | S. cerevisiae deletion strains, locus YLL026W, stronger effect = lower value 0.992 | S. cerevisiae deletion strains, locus YLL041C, strain sdh2, stronger effect = lower value 0.989 | S. cerevisiae deletion strains, locus YLR027C, strain aat2, stronger effect = lower value 0.995 | S. cerevisiae deletion strains, locus YLR039C, strain RIC1, stronger effect = lower value 0.95 | S. cerevisiae deletion strains, locus YLR058C, strain SHM2, stronger effect = lower value 0.996 | S. cerevisiae deletion strains, locus YLR102C, strain apc9, stronger effect = lower value 1 | S. cerevisiae deletion strains, locus YLR113W, strain HOG1, stronger effect = lower value 0.957 | S. cerevisiae deletion strains, locus YLR221C, strain rsa3, stronger effect = lower value 0.992 | S. cerevisiae deletion strains, locus YLR258W, strain gsy2, stronger effect = lower value 0.99 | S. cerevisiae deletion strains, locus YLR262C, strain YPT6 (second series), stronger effect = lower value 0.921 | S. cerevisiae deletion strains, locus YLR262C, strain YPT6, stronger effect = lower value 0.965 | S. cerevisiae deletion strains, locus YLR268W, strain sec22, stronger effect = lower value 1.01 | S. cerevisiae deletion strains, locus YLR320W, strain mms22, stronger effect = lower value 0.998 | S. cerevisiae deletion strains, locus YLR330W, strain CHS5, stronger effect = lower value 0.994 | S. cerevisiae deletion strains, locus YLR342W, strain FKS1 (second series), stronger effect = lower value 0.93 | S. cerevisiae deletion strains, locus YLR342W, strain FKS1, stronger effect = lower value 0.983 | S. cerevisiae deletion strains, locus YLR357W, strain rsc2, stronger effect = lower value 0.951 | S. cerevisiae deletion strains, locus YLR370C, strain arc18, stronger effect = lower value 1 | S. cerevisiae deletion strains, locus YLR371W, strain rom2, stronger effect = lower value 1.01 | S. cerevisiae deletion strains, locus YLR384C, strain iki3, stronger effect = lower value 0.996 | S. cerevisiae deletion strains, locus YLR418C, strain cdc73, stronger effect = lower value 0.918 | S. cerevisiae deletion strains, locus YML016C, strain PPZ1, stronger effect = lower value 0.989 | S. cerevisiae deletion strains, locus YML032C, strain rad52, stronger effect = lower value 1 | S. cerevisiae deletion strains, locus YML120C, strain ndi1, stronger effect = lower value 0.98 | S. cerevisiae deletion strains, locus YMR058W, strain fet3, stronger effect = lower value 0.994 | S. cerevisiae deletion strains, locus YMR078C, strain ctf18, stronger effect = lower value 1.01 | S. cerevisiae deletion strains, locus YMR125W, strain sto1, stronger effect = lower value 0.984 | S. cerevisiae deletion strains, locus YMR129W, stronger effect = lower value 1 | S. cerevisiae deletion strains, locus YMR205C, strain PFK2, stronger effect = lower value 0.988 | S. cerevisiae deletion strains, locus YMR223W, strain ubp8, stronger effect = lower value 0.968 | S. cerevisiae deletion strains, locus YMR231W, strain pep5, stronger effect = lower value 0.984 | S. cerevisiae deletion strains, locus YMR263W, strain SAP30, stronger effect = lower value 0.973 | S. cerevisiae deletion strains, locus YMR307W, strain GAS1, stronger effect = lower value 0.974 | S. cerevisiae deletion strains, locus YNL067W, strain RPL9B, stronger effect = lower value 0.996 | S. cerevisiae deletion strains, locus YNL071W, strain lat1, stronger effect = lower value 0.988 | S. cerevisiae deletion strains, locus YNL128W, strain TEP1, stronger effect = lower value 1.01 | S. cerevisiae deletion strains, locus YNL183C, strain NPR1, stronger effect = lower value 0.893 | S. cerevisiae deletion strains, locus YNL209W, strain ssb2, stronger effect = lower value 1.01 | S. cerevisiae deletion strains, locus YNL233W, strain BNI4, stronger effect = lower value 0.977 | S. cerevisiae deletion strains, locus YNL248C, strain rpa49, stronger effect = lower value 0.999 | S. cerevisiae deletion strains, locus YNL250W, strain rad50, stronger effect = lower value 1 | S. cerevisiae deletion strains, locus YNL271C, strain bni1, stronger effect = lower value 1.01 | S. cerevisiae deletion strains, locus YNL298W, strain CLA4, stronger effect = lower value 0.99 | S. cerevisiae deletion strains, locus YNL307C, strain MCK1, stronger effect = lower value 0.993 | S. cerevisiae deletion strains, locus YNL322C, strain KRE1 (second series), stronger effect = lower value 0.988 | S. cerevisiae deletion strains, locus YNL322C, strain KRE1, stronger effect = lower value 1 | S. cerevisiae deletion strains, locus YNR049C, strain mso1, stronger effect = lower value 0.997 | S. cerevisiae deletion strains, locus YNR052C, strain pop2, stronger effect = lower value 1 | S. cerevisiae deletion strains, locus YOL006C, strain TOP1, stronger effect = lower value 0.981 | S. cerevisiae deletion strains, locus YOL012C, strain htz1 0.49 | S. cerevisiae deletion strains, locus YOL147C, strain pex11, stronger effect = lower value 0.996 | S. cerevisiae deletion strains, locus YOR001W, strain rrp6, stronger effect = lower value 0.985 | S. cerevisiae deletion strains, locus YOR061W, strain CKA2, stronger effect = lower value 0.994 | S. cerevisiae deletion strains, locus YOR069W, strain VPS5, stronger effect = lower value 1 | S. cerevisiae deletion strains, locus YOR070C, strain gyp1, stronger effect = lower value 0.99 | S. cerevisiae deletion strains, locus YOR080W, strain dia2, stronger effect = lower value 0.993 | S. cerevisiae deletion strains, locus YOR083W, strain WHI5, stronger effect = lower value 0.976 | S. cerevisiae deletion strains, locus YOR106W, strain vam3, stronger effect = lower value 0.972 | S. cerevisiae deletion strains, locus YOR136W, strain idh2, stronger effect = lower value 0.993 | S. cerevisiae deletion strains, locus YOR144C, strain elg1, stronger effect = lower value 1 | S. cerevisiae deletion strains, locus YOR184W, strain ser1, stronger effect = lower value 0.984 | S. cerevisiae deletion strains, locus YOR231W, strain MKK1, stronger effect = lower value 0.973 | S. cerevisiae deletion strains, locus YOR265W, strain rbl2, stronger effect = lower value 0.982 | S. cerevisiae deletion strains, locus YOR270C, strain vph1, stronger effect = lower value 0.991 | S. cerevisiae deletion strains, locus YOR290C, strain snf2, stronger effect = lower value 0.993 | S. cerevisiae deletion strains, locus YOR316C, strain cot1, stronger effect = lower value 0.998 | S. cerevisiae deletion strains, locus YPL051W, strain arl3, stronger effect = lower value 0.996 | S. cerevisiae deletion strains, locus YPL055C, strain LGE1, stronger effect = lower value 0.953 | S. cerevisiae deletion strains, locus YPL078C, strain atp4, stronger effect = lower value 0.994 | S. cerevisiae deletion strains, locus YPL106C, strain sse1, stronger effect = lower value 1.08 | S. cerevisiae deletion strains, locus YPL240C, strain hsp82, stronger effect = lower value 1 | S. cerevisiae deletion strains, locus YPL256C, strain CLN2, stronger effect = lower value 0.959 | S. cerevisiae deletion strains, locus YPR119W, strain clb2, stronger effect = lower value 1 | S. cerevisiae deletion strains, locus YPR141C, strain kar3, stronger effect = lower value 1.02 | S. cerevisiae deletion strains, locus YPR163C, strain tif3, stronger effect = lower value 0.986 | S. cerevisiae deletion strains, locus YPR167C, strain met16, stronger effect = lower value 1 | S. cerevisiae deletion strains, strain wtn01, stronger effect = lower value 0.998 | S. cerevisiae strains, strain wild type, stronger effect = lower value 0.997
active: S. cerevisiae deletion strains, locus YML124C, strain tub3, stronger effect = lower value 0.181 | S. cerevisiae deletion strains, locus YNL153C, strain GIM3, stronger effect = lower value 0.0686 | S. cerevisiae deletion strains, locus YPL241C, strain CIN2, stronger effect = lower value 0.0715
